What was measured:
Conditions in all cases: Compound Concentration (nM):1000
BIKE = tested on: T1, BIKE
T1 construct: gene BMP2K

BLK = tested on: BLK
BMPR1A = tested on: BMPR1A
BMPR1B = tested on: BMPR1B
BMPR2 = tested on: BMPR2
BMX = tested on: BMX
BRAF(V600E) = tested on: BRAF(V600E)
BRAF = tested on: BRAF
BRK = tested on: T2, BRK
T2 construct: gene PTK6

BRSK1 = tested on: BRSK1
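Further: KINOMEscan scanMAX binding as percent activity remaining versus control; lower means stronger binding.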

SMILES | Percent Control (BIKE) [%] | Percent Control (BLK) [%] | Percent Control (BMPR1A) [%] | Percent Control (BMPR1B) [%] | Percent Control (BMPR2) [%] | Percent Control (BMX) [%] | Percent Control (BRAF(V600E)) [%] | Percent Control (BRAF) [%] | Percent Control (BRK) [%] | Percent Control (BRSK1) [%]
COc1ccc2cc(-c3c(-c4ccncc4)nc(-c4ccc(S(C)(=O)=O)cc4C)n3C)ccc2c1 [SB-633825] | 100 | 52 | 79 | 63 | 91 | 54 | 86 | 97 | 44 | 100
COc1cccc(-c2c[nH]c3c(N/N=C/c4ccncc4)ncnc23)c1 [GW814408X] | 38 | 19 | 31 | 0.1 | 99 | 100 | 26 | 29 | 100 | 100
Cl.O=C(Nc1ccc(Oc2ccc3[nH]c(NC(=O)c4ccccc4)nc3c2)cc1)Nc1cc(C(F)(F)F)ccc1F [GW709042A] | 100 | 98 | 98 | 94 | 100 | 94 | 34 | 58 | 100 | 100
CN(C)CCNC(=O)Nc1ccc(N(C)c2ccnc(Nc3ccc(CS(C)(=O)=O)cc3)n2)cc1.Cl [GW830900A] | 5.1 | 93 | 100 | 52 | 100 | 98 | 100 | 100 | 96 | 90
Cc1cc(O)cc(C)c1/C=C/c1cncc(C(N)=O)c1 [GW435821X] | 100 | 59 | 64 | 4.4 | 100 | 100 | 12 | 23 | 58 | 94
NS(=O)(=O)c1ccc(N/N=C2\C(=O)Nc3ccc(Cl)cc32)cc1 [GW280670X] | 100 | 100 | 100 | 100 | 100 | 100 | 92 | 100 | 100 | 100
COc1cccc(-n2ncc3c(N/N=C/c4ccncc4)ncnc32)c1 [GW784752X] | 66 | 45 | 51 | 0.1 | 86 | 100 | 3.2 | 6.5 | 100 | 18
O=C(Nc1n[nH]c2nc(-c3ccc(O)cc3)c(Br)cc12)C1CC1 [SB-725317] | 63 | 92 | 98 | 69 | 100 | 100 | 5.3 | 17 | 100 | 46
Cl.O=S1CCN(Cc2ccc(-c3ccc4ncnc(Nc5ccc(OCc6ccccc6)c(F)c5)c4c3)o2)CC1 [GW576924A] | 100 | 100 | 100 | 100 | 100 | 100 | 65 | 79 | 100 | 100
Cl.O=C(O[C@H]1CN[C@H](C#Cc2cc3ncnc(Nc4ccc5c(cnn5Cc5ccccc5)c4)c3s2)C1)N1CCOCC1 [GSK200398A] | 100 | 100 | 96 | 90 | 99 | 98 | 99 | 91 | 78 | 100
NS(=O)(=O)c1ccc(N/N=C2\C(=O)Nc3ccc(-c4cnco4)cc32)cc1 [GW276655] | 20 | 63 | 100 | 94 | 62 | 100 | 100 | 86 | 82 | 100
CC1=C(C(=O)Nc2ccc3[nH]ncc3c2)C(c2ccc(Cl)c(Cl)c2)CC(=O)N1 (stereo not shown) [GSK299115A] | 100 | 91 | 100 | 67 | 69 | 75 | 82 | 100 | 70 | 92
COc1ccc2[nH]c3c4[nH]c5ccc(OC)cc5c4c4c(c3c2c1)C(=O)NC4=O [GW296115X] | 76 | 71 | 100 | 56 | 93 | 99 | 89 | 86 | 81 | 10
COc1cc(N2CCN(C(C)C)CC2)ccc1Nc1nc(Nc2ccc(F)cc2C(=O)NC[C@@H](O)CO)c2cc[nH]c2n1 [GSK1392956A] | 81 | 99 | 100 | 88 | 97 | 100 | 90 | 94 | 100 | 100
COc1ccccc1-c1cc(/C=C2\C(=O)Nc3ncc(Br)cc32)cc(Br)c1O [GW442130X] | 100 | 63 | 86 | 85 | 97 | 100 | 68 | 78 | 100 | 98
NS(=O)(=O)c1ccc(N/N=C2\C(=O)Nc3ccc(C(=O)NCc4ccncc4)cc32)cc1 [GW300657X] | 60 | 99 | 100 | 78 | 68 | 100 | 87 | 97 | 100 | 100
COc1ccc(COc2ccc(Cc3cnc(N)nc3N)cc2OC)cc1 [GW632580X] | 94 | 78 | 100 | 92 | 94 | 100 | 91 | 100 | 100 | 100
COc1cc(C)c(N(C)C(=O)CN(C)C)cc1Nc1nc(Nc2cccc(F)c2C(N)=O)c2cc[nH]c2n1 [GSK2219385] | 77 | 100 | 93 | 95 | 91 | 92 | 82 | 72 | 100 | 100
CC1=C(C(=O)Nc2ccc3[nH]ncc3c2)C(c2ccc3ccccc3c2)CC(=O)N1 (stereo not shown) [GSK270822A] | 100 | 35 | 100 | 43 | 75 | 78 | 80 | 100 | 80 | 100
O=C1Nc2ccc(C(=O)c3ccco3)cc2C1=Cc1cc(Cl)c(O)c(Cl)c1 [GW406108X] | 59 | 100 | 100 | 35 | 0 | 81 | 1.2 | 4.4 | 100 | 100

SMILES | Percent Control (BIKE) [%] | Percent Control (BLK) [%] | Percent Control (BMPR1A) [%] | Percent Control (BMPR1B) [%] | Percent Control (BMPR2) [%] | Percent Control (BMX) [%] | Percent Control (BRAF(V600E)) [%] | Percent Control (BRAF) [%] | Percent Control (BRK) [%] | Percent Control (BRSK1) [%]
Cl.O=C(Nc1ccc(Oc2ccc3[nH]c(NC(=O)c4ccco4)nc3c2)cc1)Nc1cc(C(F)(F)F)ccc1F [GW683134A] | 100 | 70 | 73 | 100 | 98 | 87 | 13 | 32 | 100 | 100
COc1cc2ncnc(Nc3ccc4c(cnn4Cc4ccccc4)c3)c2cc1OC.Cl [GW282449A] | 100 | 23 | 92 | 91 | 100 | 100 | 100 | 100 | 75 | 100
COc1cc2ncn(-c3cc(O[C@H](C)c4ccccc4Cl)c(C(N)=O)s3)c2cc1OC [GSK237701A] | 1.4 | 68 | 100 | 88 | 72 | 75 | 75 | 100 | 100 | 76
C/C(Nc1ccc(S(N)(=O)=O)cc1)=C1/C(=O)Nc2ccccc21 [GW335962X] | 100 | 100 | 99 | 97 | 84 | 86 | 86 | 100 | 95 | 91
COc1cc(C=NNc2ncnc3c2cnn3-c2ccccc2)ccc1O [GW513184X] | 25 | 16 | 40 | 20 | 100 | 100 | 65 | 77 | 100 | 54
CCS(=O)(=O)c1ccc(OC)c(Nc2ncc(-c3cccc(OC)c3)o2)c1 [GW580509X] | 100 | 21 | 100 | 45 | 100 | 100 | 78 | 86 | 100 | 100
NS(=O)(=O)c1ccc(Nc2ncc(-c3ccccc3)o2)cc1 [GW572399X] | 100 | 89 | 100 | 83 | 100 | 100 | 80 | 95 | 100 | 100
CCn1c(-c2nonc2N)nc2c(C#CC(C)(C)O)nc(OCCNC)cc21.Cl [GSK949675] | 75 | 96 | 89 | 89 | 100 | 100 | 100 | 100 | 100 | 100
COC(=O)Nc1nc2ccc(Oc3ccc(NC(=O)Nc4cc(C(F)(F)F)ccc4F)cc3)cc2s1.Cl [GW693917A] | 75 | 61 | 89 | 80 | 99 | 100 | 17 | 30 | 96 | 100
CCc1ccc(Oc2nccc(-c3c(-c4ccc(F)cc4)ncn3C3CCNCC3)n2)cc1 [SB-242719] | 100 | 82 | 87 | 88 | 82 | 100 | 100 | 100 | 94 | 94
CC(C)COC(=O)c1ccc2c(c1)/C(=C/Nc1ccc(S(N)(=O)=O)cc1)C(=O)N2 [GW416981X] | 27 | 100 | 100 | 96 | 30 | 100 | 97 | 100 | 100 | 100
C[C@@H](Oc1cc(-n2cnc3ccc(OC4CCN(C)CC4)cc32)sc1C(N)=O)c1ccccc1Cl [GSK579289A] | 19 | 94 | 72 | 67 | 78 | 98 | 82 | 95 | 77 | 64
COc1ccc2c(-c3ccnc(Nc4cccc(OC(F)(F)F)c4)n3)cnn2n1 [GW810372X] | 58 | 100 | 100 | 100 | 100 | 90 | 92 | 100 | 100 | 100
CN(C)c1cc2c(Nc3ccc4c(cnn4Cc4ccccc4)c3)ncnc2cn1 [GW282974X] | 86 | 80 | 100 | 91 | 100 | 100 | 99 | 92 | 75 | 92
CN1CCN(C(=O)c2ccc(NC(=O)Nc3ccc(N(C)c4ccnc(Nc5ccc(CS(C)(=O)=O)cc5)n4)cc3)cc2)CC1.Cl [GW830263A] | 2.4 | 87 | 32 | 1.1 | 56 | 59 | 85 | 89 | 95 | 100
NS(=O)(=O)c1ccc(N/N=C2\C(=O)Nc3ccc(C(=O)NCCc4c[nH]cn4)cc32)cc1 [GW300660X] | 100 | 100 | 100 | 95 | 87 | 100 | 86 | 100 | 100 | 100
Nc1ncnc2occ(-c3ccc(NC(=O)Nc4cc(C(F)(F)F)ccc4F)cc3)c12 [GW770249X] | 100 | 83 | 100 | 100 | 97 | 41 | 7 | 28 | 100 | 100
Cl.c1ccc(Cc2nc3ccc(Nc4ncnc5ccccc45)cc3[nH]2)cc1 [GR269666A] | 100 | 100 | 100 | 100 | 100 | 100 | 88 | 100 | 100 | 100
COc1cc(/C=N/Nc2ncnc3[nH]ncc23)ccc1O [GW578748X] | 53 | 32 | 100 | 22 | 9.6 | 89 | 26 | 35 | 80 | 100
CCS(=O)(=O)c1ccc(OC)c(Nc2ncc(-c3cccc(F)c3)o2)c1 [GW621970X] | 100 | 16 | 95 | 64 | 100 | 100 | 73 | 91 | 100 | 100

Reference: paper PMC7826789 (International Journal of Molecular Sciences, 2021)
